A selection: hits, their analogues and other compounds. The true share with any hit is near 6.2%.
MARV entry inh: qHTS for inhibitors of binding or entry into cells for Marburg Virus; 300,000 compounds, 1.8% hits; AID 540276, 2011; Marburg virus pseudotyped entry inhibition, cell reporter; Potency, µM (doses to about 37.8 µM), inactives show at the highest dose activity change, negative = inhibition, usual class: inhibitors; calls by dose curve; tested in HEK293 cells; note: potency is the fitted concentration of half-maximal effect
HCMV inh: qHTS Assay for inhibitors of the human cytomegalovirus (HCMV); HFF cells, HCMV-luciferase reporter, 72 h; active compounds read low; activity change, negative = inhibition, % at 57.5 µM; 410,000 compounds, 4.5% hits; AID 1259415, 2018; in the data active = activity change below about -60%; inconclusive = no clear call, values can overlap the other calls; inactive = above about -39%
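Luciferase read-out from HCMV-luciferase-infected HFFs (MOI 1 PFU/cell) 72 h post infection at 37C; compounds added after 16 h cell attachment; activity normalized between buffer-only basal and Salinomycin (10uM) inhibitor controls.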
LASV entry inh: qHTS for Inhibitors of binding or entry into cells for Lassa Virus; Potency, µM (series often up to 37.9 µM), for the others: top-dose activity change, negative = inhibition, actives largely listed as inhibitors; Lassa virus pseudotype entry inhibition, cell reporter; 300,000 compounds, 1.2% hits; AID 540256, 2011; calls by dose curve; tested in HEK293 cells; note: potency is the fitted concentration of half-maximal effect; nearly all actives have a fitted effect of over 50% in size
FMDV antiviral: High Throughput Screening for Foot and Mouth Disease Virus Antivirals. FMDV antiviral cell-based qHTS. Potency, µM (top dose mostly 57.9 µM), for the others: top-dose activity change, negative = inhibition, hits mostly inhibitors. 410,000 compounds, 1.2% hits; calls by dose curve; tested in HEK293T cells; note: read-out not given here; potency is the fitted concentration of half-maximal effect; nearly all actives have a fitted effect of over 45% in size
Numbers without * were called inactive; ? = inconclusive; / = not tested or not shown; [ ] = dose if it differs, or a comment. % is set by controls: 0 for no effect and ±100 for the full control effect.

SMILES | MARV entry inh | HCMV inh | LASV entry inh | FMDV antiviral
CCC(C)(C)n1nnnc1C(c1cc2ccc(OC)cc2[nH]c1=O)N1CCN(C2CCCCC2)CC1 (configuration not stated) | 13µM* | -13.8 | 16.1% | -29.3%
COc1ccc(CNC(=O)c2cnn(-c3ncc4c(n3)-c3ccccc3CC4)c2C)cc1OC | / | / | / | 33.9%
CCCCC(=O)NC(c1cccc([N+](=O)[O-])c1)c1ccc2cccnc2c1O (configuration not stated) | / | -102.7* | / | 7.7%
CCc1cccc(CC)c1NC(=S)NC(C)c1ccccc1 (configuration not stated) | -27.0% | -72.1* | -21.9% | 7.7%
Cc1cc(NO)c(C(C)C)cc1N=O | -26.7% | -64.6* | 14.9% | 22.4µM*
O=C1/C(=C/c2cccnc2)Oc2cc(OS(=O)(=O)c3ccc(F)cc3)ccc21 | ? | 6.2 | -22.4% | 22.4µM*
CCCCC(=O)NC(c1ccc([N+](=O)[O-])cc1)c1c(O)ccc2ccccc12 (configuration not stated) | ? | -98.8* | ? | 20µM*
Cc1ccc(N(C(=O)CNC(=O)c2ccco2)C(C(=O)NC2CCCC2)c2ccncc2)cc1C (configuration not stated) | -1.4%[46.1 µM] | -66.7* | / | -3.3%
O=C(N/N=C/c1sc(=O)n(-c2ccccc2)c1Cl)c1ccncc1 | ? | -85.7* | 3.0% | -1.0%
CCN(CC)CCCNC(=O)c1ccc2c(Cl)c3c(nc2c1)CCCC3 | ? | -88.2* | ? | -25.3%
COc1ccc(-c2ccc(C#N)c(SCC(=O)Nc3sc4c(c3C#N)CCC4)n2)cc1OC | ? | -87.9* | 14.6µM* | 0.9%
CCN1CCN(c2ccc(NS(=O)(=O)c3c(C)nc4sccn4c3=O)cc2Cl)CC1 | ? | -68.0* | -25.2%[46.1 µM] | -9.5%
COc1cc(/C=C/c2cccc[n+]2C)ccc1OCC(=O)Nc1ccccc1C | 0.2%[46.1 µM] | ? | 3.4%[46.1 µM] | 2.4%
CS(=O)(=O)Nc1cc(C(=O)N2CCNC(=O)C2)c2c(c1)ncn2CCc1ccccc1 | / | / | / | -2.0%
O=C1C(=O)c2ccccc2C(O)=C1CCCCl | / | / | / | 28.2µM*
CCN1C(N(C)CCOC)=NC(c2cccc(F)c2)C(C(=O)OC)=C1C (configuration not stated) | -24.0%[14.2 µM] | / | ? | /
COc1ccc(N2CC(NC(=O)/C=C\c3ccccc3)CC2=O)cc1OC (configuration not stated) | / | -3.7 | 11.7%[46.1 µM] | -7.8%
CN(CC(=O)NC1CCCc2ccccc21)S(=O)(=O)c1cccs1 (configuration not stated) | ? | -73.8* | 8.0% | -9.7%
CCOC(=O)CNC(=O)CSc1nnc(NC(=O)c2ccc(C)cc2)s1 | 6.31µM* | -29.1 | ? | -59.7%
Cc1ccc(-c2nc3scc(CCNS(=O)(=O)c4ccc(Oc5ccccc5)cc4)n3n2)cc1 | / | -20.5 | ? | -28.7%
COc1ccc(CCN(C)c2ccc(S(=O)(=O)N3CCCC3)cc2[N+](=O)[O-])cc1OC | -32.0% | ? | ? | ?
COc1ccc(Nc2ncc(C(=O)Nc3ccc(F)cc3F)c3ccccc23)cc1 | -12.6%[46.1 µM] | -27.9 | -1.6%[46.1 µM] | 0.0%
CC1CCCCN1CCNC(=O)c1ccc2c(c1)N(Cc1cccc(Cl)c1)C(=O)c1ccccc1S2=O (configuration not stated) | ? | -34.9 | ? | -0.4%
CCCOc1ccc(S(=O)(=O)N2CCN(C)CC2)c2ccccc12 | -3.0% | -61.0* | -1.7% | 11.2%
O=C(CCNS(=O)(=O)c1ccc2c(c1)CCN2C(=O)C1CC1)N1CCN(c2ccc(F)cc2)CC1 | / | -37.5 | ? | -27.9%
SMILES | MARV entry inh | HCMV inh | LASV entry inh | FMDV antiviral
Cc1ccc(C)n1-n1cnc2scc(-c3cccs3)c2c1=O | ? | -0.6 | -18.4% | -5.9%
O=C1COCc2ccc(-c3cccc(CO)c3)cc2N1CCc1ccccc1 | / | -3.6 | / | /
COCCc1nn2c(=O)cc(COC(=O)COc3ccccc3C)nc2s1 | / | 16.0 | 1.1%[46.1 µM] | -7.8%
O=C(Nc1nc2ccccc2s1)c1cnccn1 | 6.51µM* | 126.3 | ? | /
COCC(=O)N1CCCCN2[C@H](C1)[C@H](c1ccc(C#Cc3ccccc3)cc1)[C@@H]2CO | / | 19.7 | / | /
CCCC1CCC(c2ccc(C(N)=O)cc2)CC1 (configuration not stated) | -4.7% | -6.6 | 15.4% | -1.7%
CC1(C(=O)NCCc2ccccc2)Cc2c(-c3ccccc3)ccnc2O1 (configuration not stated) | / | -19.5 | / | -19.4%
Cc1nc2ccc(NC(=O)c3ccccc3)cc2c(=O)n1Cc1ccc(F)cc1 | / | -73.1* | / | 28.2µM*
COc1ccc(C2c3ccc4ccccc4c3Oc3ncn(CCCO)c(=N)c32)cc1 (configuration not stated) | ? | 37.6 | 11.2µM* | -28.1%
CCC(C)NC(=O)c1ccc2c(c1)N=C(C)c1cc(C)ccc1S2 (configuration not stated) | ? | -71.5* | -16.7%[46.1 µM] | -18.0%
Nc1ncc([N+](=O)[O-])c(N2CCCCCC2)n1 | 5.4%[46.1 µM] | -74.6* | -2.9%[46.1 µM] | -7.6%
CCC/C=N/NC(=O)c1ccccc1O | ? | -28.6 | -0.3%[46.1 µM] | 21.1%
NC(N)=N/N=C/c1ccc(OCc2ccccc2)c(OCc2ccccc2)c1 | ? | -102.7* | ? | 28.4%
C(=C\c1ccccc1)/CN1CCN(C(CCc2ccccc2)c2nnnn2C2CCCCC2)CC1 (configuration not stated) | / | -40.0 | / | -0.3%
COc1ccccc1NC(=O)N1CC(=O)N2[C@H](C1)[C@@H](c1ccc(Br)cc1)[C@@H]2CO | / | 7.0 | / | /
Cc1ccc(N=C2C(=O)Nc3ccccc32)cc1 | / | 16.1 | / | -10.3%
Cc1c(C(=O)NNC(=O)c2ccccc2O)oc2ccc(Br)cc12 | -4.4% | 6.5 | ? | 33.8%
O=C(c1ccccc1)c1cc([N+](=O)[O-])ccc1N1CCOCC1 | ? | ? | -21.2% | -24.4%
CCOc1ccccc1Nc1ncnc2c1c(-c1ccccc1)cn2-c1ccc(OC)cc1 | / | ? | 7.8%[46.1 µM] | -23.0%
COc1ccc(NC(=O)c2cc(-c3ccncc3)nc3ccccc23)c(OC)c1 | 5.62µM* | -5.6 | ? | -18.9%
Cc1ccccc1C(=O)NC1CCN(CC(=O)Nc2ccccc2)CC1 | / | -89.6* | / | -10.4%
O=C1CCC[C@@H]2[C@H](Cc3ccccc3)[C@@H](O)C[C@@H]3CCN1[C@@H]32 | / | -17.1 | / | -27.7%
CCOC(=O)c1c(C)[nH]c(C=O)c1Cc1cccc(Cl)c1 | ? | -35.6 | 6.31µM* | 0.0%
COc1cccc(C(=O)N2CCc3c([nH]c4ccccc34)C2c2ccc(SC)cc2)c1 (configuration not stated) | / | -63.8* | ? | -13.9%
CCSc1nnc(NC(=O)c2nc(S(=O)(=O)Cc3ccc(F)cc3)ncc2Cl)s1 | 2.5%[46.1 µM] | -102.3* | ? | 8.91µM*
SMILES | MARV entry inh | HCMV inh | LASV entry inh | FMDV antiviral
Cc1ncc2c(c1CNC(=O)c1cncs1)CCN(C(=O)c1ccc(-c3ccccc3)cc1)C2 | / | / | / | -5.3%
Cc1cc(C)cc(NC(=O)NCc2c(-n3cccc3)sc3c2CCCC3)c1 | ? | 4.3 | -11.1%[46.1 µM] | -6.8%
CCCCc1c(-c2ccccc2OC)ncn1CCc1ccccc1OC | / | -68.3* | / | 22.4µM*
CC(C)Oc1ccc(C(=O)Nc2nnc(SCC(=O)N3CCOCC3)s2)cc1 | ? | -21.3 | 2.82µM* | ?
N#Cc1c(-c2ccc(Cl)cc2)n(O)c2ccccc12 | 8.91µM* | / | 12.6µM* | 0.0%
CCOc1ccc(-n2c(C)c(C(C)=O)c(C(C)=O)c2C)cc1 | -0.5% | ? | 1.3% | -23.3%

Screening data as filed in PubChem.
